The values below come from PubChem BioAssay AID1053124 (Broad Institute, 2014).

SMILES strings stand for the structures. Potency and affinity values are given separately. Active and inactive are the calls of the source.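 How the source made its calls: active means cell killing whose fitted half-effect concentration is at most twice the top valid dose tested; inconclusive means flat curve with 30 to 70% killing, or a poor fit; inactive means effect in the rising direction, plus the rest.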

A short description of the test: viability loss in A549 lung cells – cell-based, ATP luminescence, cherry-pick, set 2, cytotoxicity control, dose response (AID 1053124). The settings on record: ATP luminescence (CellTiter-Glo), 72 h; series mostly up to 26 µM. In general terms: In ATP-based viability assays light output follows the ATP content of the culture.
In the case of `COc1ccc(Br)c(Cn2c(C)c(C(=O)NCc3ccc4c(c3)OCCO4)sc2=O)c1`, the compound was called inactive.
To `CCCOc1c(Br)cc(C2C3=C(CCCC3=O)N(C)C3=C2C(=O)CCC3)cc1OC` belongs “inactive”; to `CCOC(=O)C1=CN(CC2CCCO2)C=C(C(=O)OCC)C1c1ccccc1C(F)(F)F` (stereo not drawn), “inactive”; to `O=C(COC(=O)c1cc(S(=O)(=O)N2CCCCC2)ccc1N1CCOCC1)c1ccccc1Cl`, “inactive”.
As for `COC(=O)C1=CN(CC2CCCO2)C=C(C(=O)OC)C1c1cccc(O)c1` (stereo not drawn), the entry is “inactive”; as for `Clc1ccccc1C1=CC(c2ccco2)n2ncnc2N1` (stereo not drawn), “inactive”; as for `O=c1oc2cc(O)ccc2cc1S(=O)(=O)c1ccccc1`, “inactive”.
Take `CCCOc1ccc(NC(=O)c2c(-c3ccccc3)noc2C)cc1`: the compound was called inactive.
For `Cn1cc(C(c2ccccc2OCC(=O)O)c2cn(C)c3ccccc23)c2ccccc21`, the compound was classed as inactive.
As for `CC(C)CCn1c(CN2CC(C)OC(C)C2)nc2c1c(=O)n(C)c(=O)n2C` (stereo not drawn), the entry is “inactive”.
Regarding `CN1CCc2c(sc(NC(=O)Cc3ccccc3)c2C#N)C1`, the compound was called inactive.
Consider `Cc1cccn2c(=O)c3cc(C(N)=S)c(=N)n(CCCOC(C)C)c3nc12`, for which the compound was called inactive.
In the case of `O=[N+]([O-])c1cccc(-c2n[nH]c(=S)n2-c2ccc(Br)cc2)c1`, the outcome was inactive.
Regarding `CC1CCCCC1NC(=O)CN1C(=O)c2cccc(N)c2C1=O` (stereo not drawn), the compound was classed as inactive.
For the compound `Cc1ccc(S(=O)(=O)Nc2ccc(Nc3ccccc3)cc2)cc1`, the compound was called inactive.
With `CC(C)OCCCn1c(=N)c(C(N)=S)cc2c(=O)n3ccccc3nc21`, the outcome was inactive.
To `Cc1ccc(S(=O)(=O)c2cc3c(=O)n4ccccc4nc3n(C)c2=N)cc1` belongs “inactive”; to `Cc1ccc2c(c1)-c1c(cnn1CC(=O)Nc1ccccc1N1CCN(C)CC1)CO2`, “inactive”; to `CCCCN1C=C(C(=O)OC)C(c2ccccc2Cl)C(C(=O)OC)=C1`, “inactive”.
For `Nn1c(SCC(=O)N2CCCC2)nnc1-c1cccs1`, the call was inactive.
On to `CC(=O)Oc1ccc2cc(-c3nc4ccccc4n3C)c(=O)oc2c1`, for which the outcome was inactive.
As for `COc1ccc(CCNC(=O)c2cc(S(=O)(=O)N3CCCCC3)c[nH]2)cc1OC`, the entry is “inactive”; as for `COc1cc(C(=O)NCCCNc2nc3c(C)cc(C)cc3cc2C#N)cc(OC)c1OC`, “inactive”.
